# Records with an inconclusive call do not appear. The source made the active and inactive calls. Calls come from the whole dose curve; as a rule, active = well fitted curve in the direction sought with a large enough effect; inconclusive = small, poorly fitted or top-dose-only effect, or another doubt; inactive = no such curve, though single readings can be large; an effect the other way counts as inactive or inconclusive.
# Test: Cytometric Cell-Based qHTS for Inhibitors of the mTORC1 Signaling Pathway in MEF (Tsc2-/-, p53-/-) Cells (AID 2660);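 note: Tsc2 and p53 null MEFs carrying empty vector with compound for 24 h; percent of cells above a phospho-rpS6 to PI ratio cutoff in each well; plate controls were DMSO for no effect and rapamycin for full effect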
# Conditions: mTORC1 pathway cytometry; series mostly up to 38.3 µM; activity change, negative = inhibition: at the top concentration
# How it was run: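 Percent of cells positive for normalized phospho-S6 staining is reported, with the cutoff set from rapamycin (7.5 nM) versus DMSO wells. Tsc2-/-, p53-/- MEFs received compound for 24 hrs.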
row,SMILES,"activity change, negative = inhibition"
1,O=C(Nc1ccccc1)c1cc([N+](=O)[O-])ccc1Cl,-10% (inactive)
2,CCCCCCCCCCCCCCCCCC(=O)OC(CC(=O)O)C[N+](C)(C)C (stereo not drawn),2.98% (inactive)
3,O=C(Nc1cccc(C(=O)Nc2ccc(S(=O)(=O)O)c3cc(S(=O)(=O)O)cc(S(=O)(=O)O)c23)c1)Nc1cccc(C(=O)Nc2ccc(S(=O)(=O)O)c3cc(S(=O)(=O)O)cc(S(=O)(=O)O)c23)c1,0.0006% (inactive)
4,CN1CCc2ccccc2Cc2[nH]c3ccccc3c2CC1,9.21% (inactive)
5,Cc1ccccc1CNc1ncnc2c1ncn2C1OC(CO)C(O)C1O (stereo not drawn),0.483% (inactive)
6,O=C(O)[C@@H]1C[C@H](C(=O)O)N1,5.2% (inactive)
7,O=c1[nH]c2cc(C(F)(F)F)ccc2n1-c1cc(C(F)(F)F)ccc1O,1.28% (inactive)
8,CCCN(CC1CC1)c1nc(C)nc(Nc2c(Cl)cc(Cl)cc2Cl)c1Cl,3.34% (inactive)
9,CCCCCCCC/C=C\CCCCCCCC(=O)NCCO,9.37% (inactive)
10,Ic1ccc(N2CCN(Cc3c[nH]c4ncccc34)CC2)cc1,-19.3% (inactive)
11,C#CCN1C(C)=C(C(=O)OC)C(c2cccc([N+](=O)[O-])c2)C(C(=O)OCC)=C1C (stereo not drawn),4.18% (inactive)
12,Oc1cc(O)cc(/C=C/c2ccc(O)c(O)c2)c1,-5.81% (inactive)
13,Fc1ccc(C(OCCCc2cnc[nH]2)c2ccc(F)cc2)cc1,-0.175% (inactive)
14,N[C@@H](CC(=O)O)C(=O)O,5.84% (inactive)
15,CC(C)Cc1ccc([C@H](C)C(=O)O)cc1,2.87% (inactive)
16,O=c1[nH]c2cc(Cl)c(Cl)cc2[nH]c1=O,4.63% (inactive)
17,CCN1/C(=C/C(C)=O)Sc2ccc(OC)cc21,-2.32% (inactive)
18,O=C1NC(O)=NC1(c1ccccc1)c1ccccc1,4.59% (inactive)
19,O=C(O)CCCC[C@@H]1CCSS1,5.77% (inactive)
20,NCCCCCCCCCCN,2.98% (inactive)

# Test: High Content Imaging Cell-Based qHTS for Inhibitors of the mTORC1 Signaling Pathway in MEF (Tsc2-/-, p53-/-) Cells (AID 2666);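 note: percent of cells scored positive for phospho-rpS6 Ser235/236 immunostaining by imaging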
# Conditions: series mostly up to 38.3 µM
# How it was run: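 Inhibition of rpS6 phosphorylation is measured by immunofluorescence imaging in empty-vector Tsc2-/-, p53-/- mouse embryonic fibroblasts after 24 hrs compound exposure at 37 degree Celsius. Results are reported as % positive cells per well.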
row,SMILES,outcome
1,O=C(Nc1ccccc1)c1cc([N+](=O)[O-])ccc1Cl,inactive
2,CC(C)(C=O)Cc1cc(C(C)(C)C)c(O)c(C(C)(C)C)c1,inactive
3,CCCCCCCCCCCCCCCCCC(=O)OC(CC(=O)O)C[N+](C)(C)C (stereo not drawn),inactive
4,NC[C@@H]1O[C@H](C23CC4CC(CC(C4)C2)C3)Cc2c1ccc(O)c2O,inactive
5,O=C(Nc1cccc(C(=O)Nc2ccc(S(=O)(=O)O)c3cc(S(=O)(=O)O)cc(S(=O)(=O)O)c23)c1)Nc1cccc(C(=O)Nc2ccc(S(=O)(=O)O)c3cc(S(=O)(=O)O)cc(S(=O)(=O)O)c23)c1,inactive
6,CN1CCc2ccccc2Cc2[nH]c3ccccc3c2CC1,inactive
7,Cc1ccccc1CNc1ncnc2c1ncn2C1OC(CO)C(O)C1O (stereo not drawn),inactive
8,Cc1cc(NC(=O)Nc2ccc3c(ccn3C)c2)sn1,inactive
9,O=C(O)[C@@H]1C[C@H](C(=O)O)N1,inactive
10,O=C1C(SCCO)=C(SCCO)C(=O)c2ccccc21,inactive
11,CCCCCC(O)c1cccc(OCc2ccc3ccccc3n2)c1 (stereo not drawn),inactive
12,Oc1ccc(C2CNCc3sccc32)cc1O (stereo not drawn),inactive
13,COc1ccccc1N1CCN(CCCCNS(=O)(=O)c2cccc3c(N(C)C)cccc23)CC1,inactive
14,O=c1[nH]c2cc(C(F)(F)F)ccc2n1-c1cc(C(F)(F)F)ccc1O,inactive
15,CCCN(CC1CC1)c1nc(C)nc(Nc2c(Cl)cc(Cl)cc2Cl)c1Cl,inactive
16,CCCCCCCC/C=C\CCCCCCCC(=O)NCCO,inactive
17,Ic1ccc(N2CCN(Cc3c[nH]c4ncccc34)CC2)cc1,inactive
18,C#CCN1C(C)=C(C(=O)OC)C(c2cccc([N+](=O)[O-])c2)C(C(=O)OCC)=C1C (stereo not drawn),inactive
19,Oc1cc(O)cc(/C=C/c2ccc(O)c(O)c2)c1,inactive
20,Fc1ccc(C(OCCCc2cnc[nH]2)c2ccc(F)cc2)cc1,inactive
21,N[C@@H](CC(=O)O)C(=O)O,inactive
22,CC(C)Cc1ccc([C@H](C)C(=O)O)cc1,inactive
23,CN=c1nc(-c2ccccc2)n(-c2ccccc2)s1,inactive
24,CN(C)C(N)=NCCC[C@H](N)C(=O)O,inactive
25,O=c1[nH]c2cc(Cl)c(Cl)cc2[nH]c1=O,inactive
26,CCN1/C(=C/C(C)=O)Sc2ccc(OC)cc21,inactive
27,O=C1NC(O)=NC1(c1ccccc1)c1ccccc1,inactive
28,O=C(O)CCCC[C@@H]1CCSS1,inactive
29,COc1ccccc1CNCCCCCCNCCCCCCCCNCCCCCCNCc1ccccc1OC,inactive
30,NCCCCCCCCCCN,inactive

# Test: High Content Imaging Cell-Based qHTS for Inhibitors of the mTORC1 Signaling Pathway in MEF Cells (AID 2667); note: potency is the fitted concentration of half-maximal effect;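 for activity change, negative = inhibition: Tsc2-/- p53-/- MEFs stably re-expressing wild-type Tsc2 exposed 24 h; plate controls were DMSO wells for no effect and rapamycin control wells for full effect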
# Conditions: series mostly up to 38.3 µM; activity change, negative = inhibition: at the top concentration
# How it was run: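 Fixed-cell imaging of phospho-S6 (Ser235/236, Alexa-488) after 24 hrs of compound treatment at 37 degree Celsius. Signal was normalized to Hoechst, and thresholds from the highest and lowest wells split cells into % active versus % non-active.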
SMILES,"activity change, negative = inhibition",Potency
CC(C)(C=O)Cc1cc(C(C)(C)C)c(O)c(C(C)(C)C)c1,-100% (inactive),
CCCCCCCCCCCCCCCCCC(=O)OC(CC(=O)O)C[N+](C)(C)C (stereo not drawn),-100% (inactive),
O=C(Nc1cccc(C(=O)Nc2ccc(S(=O)(=O)O)c3cc(S(=O)(=O)O)cc(S(=O)(=O)O)c23)c1)Nc1cccc(C(=O)Nc2ccc(S(=O)(=O)O)c3cc(S(=O)(=O)O)cc(S(=O)(=O)O)c23)c1,-100% (inactive),
Cc1ccccc1CNc1ncnc2c1ncn2C1OC(CO)C(O)C1O (stereo not drawn),-100% (inactive),
Cc1cc(NC(=O)Nc2ccc3c(ccn3C)c2)sn1,-100% (inactive),
O=C(O)[C@@H]1C[C@H](C(=O)O)N1,-100% (inactive),
O=C1C(SCCO)=C(SCCO)C(=O)c2ccccc21,,3.69 µM (active)
CCCCCC(O)c1cccc(OCc2ccc3ccccc3n2)c1 (stereo not drawn),-100% (inactive),
Oc1ccc(C2CNCc3sccc32)cc1O (stereo not drawn),-100% (inactive),
O=c1[nH]c2cc(C(F)(F)F)ccc2n1-c1cc(C(F)(F)F)ccc1O,-100% (inactive),
C#CCN1C(C)=C(C(=O)OC)C(c2cccc([N+](=O)[O-])c2)C(C(=O)OCC)=C1C (stereo not drawn),-100% (inactive),
Fc1ccc(C(OCCCc2cnc[nH]2)c2ccc(F)cc2)cc1,-100% (inactive),
N[C@@H](CC(=O)O)C(=O)O,-100% (inactive),
CC(C)Cc1ccc([C@H](C)C(=O)O)cc1,-100% (inactive),
CN(C)C(N)=NCCC[C@H](N)C(=O)O,-100% (inactive),
O=c1[nH]c2cc(Cl)c(Cl)cc2[nH]c1=O,-100% (inactive),
O=C(O)CCCC[C@@H]1CCSS1,-100% (inactive),
NCCCCCCCCCCN,-100% (inactive),

# — PubChem BioAssay (NCATS)
